Assay results reported in PubChem BioAssay.
A number with no mark means an inactive call. For some of these results: Entries with a potency or affinity are not part of this list. Calls of active or inactive are those of the source. Unless noted, how the calls were made is not given here.

How the values were obtained:
[1] = antimalarial activity against Dd2 strain (AID 2302;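 active means growth inhibition above 50% at the single 2 µM test dose, taken to imply half-maximal potency below 2 µM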;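 further: 0% = DMSO untreated growth and 100% = chloroquine plus artemisinin killed control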); conditions: P. falciparum Dd2 in RBCs, LDH growth readout, 72 h; at 2 µM; hits give high values
[2] = HepG2 cytotoxicity, primary screen, cytotoxicity control for P. falciparum antimalarial project, cell-based, ATP luminescence (AID 2303;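 active means inhibition above 50%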;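 further: 0% = DMSO wells and 100% = digitonin-killed cells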); conditions: HepG2 viability, 24-48 h, at 10 µM, hits give high values
[3] = biological target: L-lactate dehydrogenase (Plasmodium falciparum (isolate CDC / Honduras)) (UniProt Q27743); assay: PfLDH activity inhibition – cell lysate, 3D7 strain, counter-screen for P. falciparum growth inhibition project (AID 2304);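 further: 0% = vehicle and 100% = reference inhibitor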; conditions: P. falciparum 3D7 crude extract, LDH APAD/NBT absorbance; at 2 µM; hits give high values
Sequence of L-lactate dehydrogenase (Plasmodium falciparum (isolate CDC / Honduras)) (Q27743 whole entry, looked up): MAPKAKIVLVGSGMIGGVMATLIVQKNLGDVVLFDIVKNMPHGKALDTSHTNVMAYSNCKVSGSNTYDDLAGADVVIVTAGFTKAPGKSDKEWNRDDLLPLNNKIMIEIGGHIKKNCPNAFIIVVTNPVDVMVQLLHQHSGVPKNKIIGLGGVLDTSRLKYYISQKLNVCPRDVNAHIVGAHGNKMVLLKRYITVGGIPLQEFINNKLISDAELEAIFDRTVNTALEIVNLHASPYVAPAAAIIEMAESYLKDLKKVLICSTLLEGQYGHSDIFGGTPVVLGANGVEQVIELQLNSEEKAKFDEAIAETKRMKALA

[4] = inhibition of 3D7 malaria parasite growth – strain 3D7 (AID 2306);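 further: 0% = DMSO wells and 100% = chloroquine plus artemisinin control wells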; conditions: P. falciparum 3D7 erythrocytic growth, LDH absorbance, 72 h; at 2 µM; hits give high values
[5] = biological target: Calcium-dependent protein kinase 1 (Plasmodium falciparum (isolate 3D7)) (UniProt P62344); assay: PfCDPK1 kinase inhibitors, biochemical, TCAMS library (AID 1159585; cut-off not given, nearly all actives have IC50 up to about 0.98 µM;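 further: inhibitors leave more ATP so luminescence rises with inhibition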); conditions: recombinant PfCDPK1, Kinase-Glo ATP depletion luminescence
Sequence of Calcium-dependent protein kinase 1 (Plasmodium falciparum (isolate 3D7)) (P62344 whole entry, looked up): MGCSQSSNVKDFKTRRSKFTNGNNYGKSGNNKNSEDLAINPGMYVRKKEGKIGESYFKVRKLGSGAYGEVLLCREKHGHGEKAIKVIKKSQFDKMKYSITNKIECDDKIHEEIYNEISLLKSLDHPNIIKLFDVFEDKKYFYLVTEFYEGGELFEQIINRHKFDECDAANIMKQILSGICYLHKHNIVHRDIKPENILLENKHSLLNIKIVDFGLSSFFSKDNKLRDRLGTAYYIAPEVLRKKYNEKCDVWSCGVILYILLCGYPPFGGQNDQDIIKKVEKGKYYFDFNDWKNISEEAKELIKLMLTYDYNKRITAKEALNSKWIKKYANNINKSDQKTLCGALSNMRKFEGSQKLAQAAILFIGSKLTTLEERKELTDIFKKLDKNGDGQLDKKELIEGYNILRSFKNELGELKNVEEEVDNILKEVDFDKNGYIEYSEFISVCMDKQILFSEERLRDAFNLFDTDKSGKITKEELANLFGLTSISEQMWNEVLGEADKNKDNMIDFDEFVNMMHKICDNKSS

[6] = biological target: Plasmodium falciparum protein kinase 6 (PK6, PF3D7_1337100) (UniProt Q8IDW1); assay: PfPK6 kinase inhibitors, biochemical, TCAMS library (AID 1159586); conditions: recombinant PfPK6, Kinase-Glo ATP depletion luminescence
Sequence of Plasmodium falciparum protein kinase 6 (PK6, PF3D7_1337100) (Q8IDW1 1-305): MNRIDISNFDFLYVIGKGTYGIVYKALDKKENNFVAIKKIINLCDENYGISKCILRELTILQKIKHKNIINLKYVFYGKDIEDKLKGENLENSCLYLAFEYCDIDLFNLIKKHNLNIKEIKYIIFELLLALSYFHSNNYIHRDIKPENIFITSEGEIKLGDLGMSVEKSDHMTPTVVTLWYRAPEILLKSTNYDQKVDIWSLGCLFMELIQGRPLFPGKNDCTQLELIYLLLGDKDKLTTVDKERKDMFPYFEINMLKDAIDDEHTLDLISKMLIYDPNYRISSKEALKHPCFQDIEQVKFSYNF

[7] = biological target: Protein kinase 7 (PK7), Plasmodium falciparum 3D7 (PF3D7_0213400) (UniProt Q7YTF7); assay: inhibition of Plasmodium PK7 catalytic activity – biochemical, TCAMS antimalarial set, Kinase-Glo luminescence (AID 1159587); conditions: recombinant PfPK7, Kinase-Glo ATP depletion luminescence
Sequence of Protein kinase 7 (PK7), Plasmodium falciparum 3D7 (PF3D7_0213400) (Q7YTF7 1-343): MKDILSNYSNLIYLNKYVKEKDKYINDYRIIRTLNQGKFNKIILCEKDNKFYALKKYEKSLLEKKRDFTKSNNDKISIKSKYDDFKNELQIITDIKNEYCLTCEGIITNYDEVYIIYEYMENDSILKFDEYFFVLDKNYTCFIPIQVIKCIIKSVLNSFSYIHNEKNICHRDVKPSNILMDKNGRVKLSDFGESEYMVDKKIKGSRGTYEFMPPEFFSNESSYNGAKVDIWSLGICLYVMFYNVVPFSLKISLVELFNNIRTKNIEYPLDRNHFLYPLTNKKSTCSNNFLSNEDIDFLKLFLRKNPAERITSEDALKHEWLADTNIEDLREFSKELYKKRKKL

[8] = biological target: Calcium-dependent protein kinase 4 (Plasmodium falciparum (isolate 3D7)) (UniProt Q8IBS5); assay: PfCDPK4 kinase inhibitors, biochemical, TCAMS library (AID 1159588; cut-off not given, nearly all actives have IC50 up to about 0.91 µM); conditions: recombinant PfCDPK4, Kinase-Glo ATP depletion luminescence
Sequence of Calcium-dependent protein kinase 4 (Plasmodium falciparum (isolate 3D7)) (Q8IBS5 whole entry, looked up): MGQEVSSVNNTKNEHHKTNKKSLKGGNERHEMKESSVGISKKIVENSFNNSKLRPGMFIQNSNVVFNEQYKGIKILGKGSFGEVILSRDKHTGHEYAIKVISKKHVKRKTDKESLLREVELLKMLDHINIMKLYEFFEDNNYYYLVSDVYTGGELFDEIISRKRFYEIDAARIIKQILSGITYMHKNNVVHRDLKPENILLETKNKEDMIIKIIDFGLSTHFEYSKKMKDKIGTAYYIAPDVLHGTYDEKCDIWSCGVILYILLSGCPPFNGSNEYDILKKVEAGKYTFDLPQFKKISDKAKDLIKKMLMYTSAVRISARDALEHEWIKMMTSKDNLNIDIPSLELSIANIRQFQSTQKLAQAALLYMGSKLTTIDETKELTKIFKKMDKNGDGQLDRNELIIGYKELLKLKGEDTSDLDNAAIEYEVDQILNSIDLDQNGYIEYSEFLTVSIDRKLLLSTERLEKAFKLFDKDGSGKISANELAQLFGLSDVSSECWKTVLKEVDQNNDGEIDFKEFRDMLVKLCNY

SMILES | growth inhibition [1] | inhibition [2] | inhibition [3] [%] | growth inhibition [4] | outcome [5] | outcome [6] | outcome [7] | outcome [8]
CC(C)(C)c1ccc(CN2CCCCC(NC(=O)c3cc(-c4cccc(Cl)c4)cs3)C2)cc1 (stereo not drawn) | 60% (active) | 11% | 1 | 96% (active) | inactive | inactive | inactive | inactive
O=S(=O)(NC1CCCCN(Cc2ccccc2O)C1)c1ccc(C(F)(F)F)cc1 (stereo not drawn) | 39% | 1% | 7 | 84% (active) | inactive | inactive | inactive | inactive
O=C(N[C@H]1CCN(Cc2ccc(OCCN3CCNCC3)c(Br)c2)C1)c1ccc(Cl)c(Cl)c1 | 36% | 69% (active) | 5 | 101% (active) | inactive | inactive | inactive | inactive
Cc1cccc2[nH]c(-c3ccc(-c4cccc(NC(=O)c5cnn6cccnc56)c4)cc3)nc12 | 29% | 100% (active) | -4 | 91% (active) | inactive | inactive | inactive | inactive
CCN1CCN(C(=O)NC(C(=O)N2CCCC(COc3ccc(Cc4ccccc4)cc3)C2)c2cccs2)C(=O)C1=O (stereo not drawn) | 87% (active) | 12% | -6 | 95% (active) | inactive | inactive | inactive | inactive
O=C(Nc1cccc(-c2ccc(-c3nc4ccc(C(F)(F)F)cc4[nH]3)cc2)c1)Nc1ccc(Cl)c(Cl)c1 | 51% (active) | 93% (active) | -2 | 100% (active) | inactive | inactive | inactive | inactive
O=C(NCC1CCC(CNCCCc2ccccc2)CC1)Nc1ccc(Cl)c(Cl)c1 (stereo not drawn) | 2% | 26% | -6 | 99% (active) | inactive | inactive | inactive | inactive
Clc1ccc(-c2cc(-c3csc(NCCN4CCOCC4)n3)on2)c(Cl)c1 | 86% (active) | 39% | -3 | 97% (active) | inactive | inactive | inactive | inactive
CC1CCCN1Cc1cccc(-c2ccc(C(=O)NCCOc3ccccc3)s2)c1 (stereo not drawn) | 0% | 26% | -3 | 83% (active) | inactive | inactive | inactive | inactive
CCOc1ccccc1CNc1nccc(NCc2ccc(Cl)cc2Cl)n1 | 58% (active) | 26% | -3 | 83% (active) | inactive | inactive | inactive | inactive
CCCc1c(Cl)cc(CNCCCNc2nc3ccncc3[nH]2)cc1Cl | -5% | 23% | -5 | 98% (active) | inactive | inactive | inactive | inactive
O=C(Nc1cccc(-c2ccc(-c3nc4ccc(F)cc4[nH]3)cc2)c1)c1ccncc1 | 96% (active) | 52% (active) | -5 | 101% (active) | inactive | inactive | inactive | inactive
O=C(c1ccc([N+](=O)[O-])o1)N1CCC(Cc2ccc(C(F)(F)F)cc2)CC1 | 99% (active) | 38% | -2 | 101% (active) | inactive | inactive | inactive | inactive
COc1cccc2c(NN=Cc3cccc(Cl)c3)cc(C)nc12 | 75% (active) | 3% | 2 | 101% (active) | inactive | inactive | inactive | inactive
O=C(Cc1ccccc1)NC(CCN1CCC(NC(=O)c2ccc(Cl)cc2)CC1)c1ccc(Cl)c(Cl)c1 (stereo not drawn) | 23% | 17% | -2 | 85% (active) | inactive | inactive | inactive | inactive
O=C(Cn1c(CCc2cccc(F)c2F)cc(=O)c2ccccc21)N(CCN1CCCC1)Cc1ccc(-c2ccc(C(F)(F)F)cc2)cc1 | 57% (active) | 89% (active) | -2 | 99% (active) | inactive | inactive | inactive | inactive
CCOC(=O)c1cn(CC)c2cc(OCc3ccccc3)ccc2c1=O | 96% (active) | 2% | 2 | 97% (active) | inactive | inactive | inactive | inactive
CS(=O)(=O)c1ccc(CNCc2ccc(-c3cccc(-c4nc5ccc(C(F)(F)F)cc5[nH]4)c3)cc2)cc1 | 100% (active) | 54% (active) | 8 | 102% (active) | inactive | inactive | inactive | inactive
COc1ccc(-n2nc(C)cc2C(=O)NCc2ccc(-c3c(C)noc3C)cc2)cc1 | 92% (active) | 3% | 3 | 101% (active) | inactive | inactive | inactive | inactive
Cc1ccccc1C(=O)NC(NC(=S)Nc1ccc([N+](=O)[O-])cc1)C(Cl)(Cl)Cl (stereo not drawn) | 39% | -7% | 0 | 101% (active) | inactive | inactive | inactive | inactive
Cc1cccc2[nH]c(-c3ccc(-c4cccc(CNCc5ccc(S(C)(=O)=O)cc5)c4)s3)nc12 | 91% (active) | 31% | -3 | 100% (active) | inactive | inactive | inactive | inactive

SMILES | growth inhibition [1] | inhibition [2] | inhibition [3] [%] | growth inhibition [4] | outcome [5] | outcome [6] | outcome [7] | outcome [8]
Cc1ccc2c(NN=Cc3cccc(Cl)c3)cc(C)nc2c1 | 52% (active) | 50% (active) | -2 | 96% (active) | inactive | inactive | inactive | inactive
Cc1sc(CNCCCNc2cc(=O)c3ccccc3[nH]2)c(I)c1C | 48% | -10% | -4 | 94% (active) | inactive | inactive | inactive | inactive
NC1CCCN(Cc2ccc(-c3ccc(-c4nc5ccc(F)cc5[nH]4)s3)cc2)C1 (stereo not drawn) | 98% (active) | 40% | 1 | 100% (active) | inactive | inactive | inactive | inactive
Cc1ccc(CCC(C)NCC(O)c2cccc(Cl)c2)cc1 (stereo not drawn) | 97% (active) | 2% | -4 | 97% (active) | inactive | inactive | inactive | inactive
CCNc1cc(C(=O)N[C@@H](Cc2ccccc2)[C@H](O)CNC(C)(C)Cc2ccccc2)cc(N2CCCC2=O)c1 | 78% (active) | 1% | 3 | 99% (active) | inactive | inactive | inactive | inactive
O=C(Nc1ccc(OCc2ccccc2)cc1)c1nc2ccccc2nc1Cl | 95% (active) | 48% | 3 | 96% (active) | inactive | inactive | inactive | inactive
CN(C)c1ccc(-c2csc(C(=O)NCC3CCN(CC4CCCCC4)C3)c2)cc1 (stereo not drawn) | 28% | 35% | 1 | 86% (active) | inactive | inactive | inactive | inactive
O=[N+]([O-])c1cnc(Nc2ccccc2O)nc1Nc1ccccc1O | 80% (active) | 24% | -3 | 98% (active) | inactive | inactive | inactive | inactive
O=C(Nc1ccc(NC2=NCCN2)cc1)Nc1ccc(NC2=NCCN2)cc1 | 72% (active) | -6% | -1 | 88% (active) | inactive | inactive | inactive | inactive
O=C(CC(=O)Nc1cc(Cl)cc(Cl)c1)Nc1cc(Cl)cc(Cl)c1 | 96% (active) | -4% | -2 | 95% (active) | inactive | inactive | inactive | inactive
COc1ccc(CNC2Cc3ccccc3C2)cc1-c1ccc(S(=O)(=O)NCCN2CCCC2)cc1 | 61% (active) | 40% | -7 | 101% (active) | inactive | inactive | inactive | inactive
COc1ccc(CNCc2ccc(-c3cccc(-c4nc5ccc(C(F)(F)F)cc5[nH]4)c3)cc2)cc1 | 100% (active) | 59% (active) | -8 | 102% (active) | inactive | inactive | inactive | inactive
CC(C)(C)C1CC(=O)C[C@@H]2C(=O)N(c3ccc(Br)cc3)C(=O)[C@H]12 (stereo partly drawn) | 7% | -2% | 1 | 94% (active) | inactive | inactive | inactive | inactive
c1ccc(-c2ccc(-c3csc(Nc4ccncc4)n3)cc2)cc1 | 97% (active) | 30% | 3 | 101% (active) | inactive | inactive | inactive | inactive
COc1ccc(-c2nc3ccc(C)nc3nc2-c2ccc(OC)cc2)cc1 | -2% | 4% | 4 | 91% (active) | inactive | inactive | inactive | inactive
O=C(Cc1cccc(Cl)c1)Nc1cccc(-c2c[nH]c3nc(Nc4cccc(O)c4)ncc23)c1 | 74% (active) | 23% | 3 | 100% (active) | inactive | inactive | inactive | inactive
CC(C)NCc1ccc(-c2cccc(NC(=O)c3cccc(C#N)c3)c2)cc1 | 78% (active) | 9% | -6 | 100% (active) | inactive | inactive | inactive | inactive
COCCNCc1ccc(-c2ccc(CNC3CCN(Cc4ccccc4)CC3)cc2)cc1 | 61% (active) | 22% | -4 | 100% (active) | inactive | inactive | inactive | inactive
c1ccc2ncc(CNCCCCCCCCNCc3cnc4ccccc4c3)cc2c1 | 4% | 8% | -3 | 88% (active) | inactive | inactive | inactive | inactive
Cc1cc(-c2ccc(CNCCc3cccs3)cc2)ccc1S(=O)(=O)NCc1ccccc1 | -2% | 28% | 3 | 94% (active) | inactive | inactive | inactive | inactive
